{
  "source": "PubChem BioAssay AID651784",
  "about": "(National Center for Advancing Translational Sciences (NCATS), 2012)",
  "note": "Results filed as inconclusive are left out. Calls of active or inactive are those of the source. The call rests on the fitted dose curve; in most records, active means well fitted inhibition curve with a large enough effect; inconclusive means small, poorly fitted or top-dose-only effect; inactive means no such curve, though single readings can be large or run the other way. Potency means the concentration at half of the fitted maximal effect.",
  "data": [
    {"assay": "Acumen qHTS Assay for Inhibitors of the mTORC1 Signaling Pathway in MEF (Tsc2-/-, p53-/-) Cells: Hit Validation;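 further: phospho-rpS6 Ser235/236 immunofluorescence normalized to propidium iodide cell count; nearly all actives have a fitted effect of over 65% in size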;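 on activity change, negative = inhibition: cells exposed to compound for 24 hours; plate controls were DMSO for no effect and 7.5 nM rapamycin control for full effect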", "details": "Acumen imaging; activity change, negative = inhibition: at 37.3 µM (top of the series)", "units": {"activity change, negative = inhibition": "%"}, "values": [
      {"smiles": "O=C(CN1C(=O)C(c2ccc(F)cc2)=NC12CCCCCC2)Nc1ccccc1Cl", "activity change, negative = inhibition": 12.4},
      {"smiles": "COc1ccc(OC)c(C(=O)CC2(O)C(=O)N(Cc3ccccc3C)c3ccccc32)c1", "note": "(stereo not drawn)", "Potency": "2.61 µM (active)"},
      {"smiles": "COc1ccc(NC(=O)CSc2c3c(nc4ccccc24)CCC3)c(OC)c1", "activity change, negative = inhibition": 11.1},
      {"smiles": "CCc1nnc(SC(CC)C(=O)Nc2cccc(OC)c2)c2cc3oc(C)cc3n12", "note": "(stereo not drawn)", "activity change, negative = inhibition": -6.5},
      {"smiles": "Cc1cccc(-n2cnc3cc(C(=O)NC4CCCCCC4)ccc32)c1", "Potency": "18.5 µM (active)"},
      {"smiles": "COc1cc2ncnc(Nc3ccc(F)c(Cl)c3)c2cc1OCCCN1CCOCC1", "activity change, negative = inhibition": -7.44},
      {"smiles": "CCN1CCC(N(Cc2ccc(F)cc2)C(=O)Nc2ccc(C)c(F)c2)CC1", "activity change, negative = inhibition": 5.5},
      {"smiles": "O=C(NC1CCN(Cc2ccccc2)CC1)c1ccc(Cn2c(=O)c3ccccc3n(Cc3ccc(F)cc3)c2=O)cc1", "Potency": "3.69 µM (active)"},
      {"smiles": "CCn1c(=O)sc2cc(NS(=O)(=O)c3ccc(F)c(C)c3)ccc21", "activity change, negative = inhibition": -28.9},
      {"smiles": "Cc1ccccc1C(=O)N1CCN(CCc2ccccn2)CC1", "activity change, negative = inhibition": -26.5},
      {"smiles": "COc1ccc2cc(CNc3ccccc3)c(=O)n(CC(=O)Nc3ccc(C)cc3C)c2c1", "activity change, negative = inhibition": -44},
      {"smiles": "CC(C)CCNC(=O)Nc1ccc2c(c1)N(C)C(=O)c1ccccc1S2", "activity change, negative = inhibition": -8.55},
      {"smiles": "Cc1ccc(-n2c(=O)c3ccc(C(=O)NCc4ccco4)cc3n(Cc3ccc(Cl)cc3)c2=O)cc1", "Potency": "9.27 µM (active)"},
      {"smiles": "COc1ccc(C2CC(=O)c3c([nH]c(C(=O)OC4CCCCCC4)c3C)C2)cc1OC", "note": "(stereo not drawn)", "activity change, negative = inhibition": 8.05},
      {"smiles": "Cc1ccc(NC(=O)c2nc(S(=O)(=O)Cc3ccc(F)cc3)ncc2Cl)cc1C", "Potency": "11.7 µM (active)"},
      {"smiles": "CCS(=O)(=O)c1ncc(Cl)c(C(=O)N(Cc2ccccc2)Cc2ccco2)n1", "Potency": "5.21 µM (active)"},
      {"smiles": "O=C(CCCn1c(=O)c2ccccc2n(Cc2cccc(Cl)c2)c1=O)NCCc1ccc(Cl)cc1", "activity change, negative = inhibition": -4.01},
      {"smiles": "COc1ccc(CNC(=O)Cn2c(SCC(=O)Nc3ccc(C)c(C)c3)nc3ccccc32)cc1", "activity change, negative = inhibition": -79.6},
      {"smiles": "CCC(C(=O)N1CCN(c2cccc(C)c2C)CC1)n1nc(C)c2sc3ccccc3c2c1=O", "note": "(stereo not drawn)", "activity change, negative = inhibition": -0.603},
      {"smiles": "Cc1nn(CC(=O)N2CCN(c3ccccc3F)CC2)c(=O)c2cccn12", "activity change, negative = inhibition": 2.89},
      {"smiles": "Cc1nc2nncn2c(NCc2ccc(F)cc2)c1C", "activity change, negative = inhibition": -42.2},
      {"smiles": "COc1ccc(-c2[nH]nc3nc(-c4cc(OC)c(OC)c(OC)c4)cc(C(=O)O)c23)cc1", "activity change, negative = inhibition": 15.4},
      {"smiles": "CCOC(=O)c1c(NC(=O)c2ccc(S(=O)(=O)N(CCOC)CCOC)cc2)sc2c1CC(C)(C)NC2(C)C", "Potency": "8.26 µM (active)"},
      {"smiles": "COc1ccc(NC(=O)CSc2nc3ccccc3n2Cc2cccc(OC)c2)cc1", "activity change, negative = inhibition": -5.71},
      {"smiles": "O=C(Nc1ccccc1)N(Cc1cccc(Cl)c1)c1ccccn1", "activity change, negative = inhibition": 14.8},
      {"smiles": "COc1cc(C(=O)n2nc(C)c(Sc3ccc(Cl)cc3)c2C)cc(OC)c1OC", "activity change, negative = inhibition": -8.63},
      {"smiles": "CCCCOCc1cc(CN2CCN(c3cccc(Cl)c3)CC2)c(O)c2ncccc12", "Potency": "2.61 µM (active)"},
      {"smiles": "CCCCOc1ccc(CN2C(=O)C(=O)c3cc(Br)cc(C)c32)cc1OC", "Potency": "4.65 µM (active)"},
      {"smiles": "CC(C)c1ccc(NS(=O)(=O)c2ccc3nc(-c4ccccc4)[nH]c3c2)cc1", "activity change, negative = inhibition": -0.821},
      {"smiles": "CC(C)(C)c1ccc(C2NC(=O)c3n[nH]c(-c4cccs4)c32)cc1", "note": "(stereo not drawn)", "activity change, negative = inhibition": -6.84},
      {"smiles": "COc1ccc(OC)c(NC(=O)c2nc(S(=O)(=O)Cc3ccc(F)cc3)ncc2Cl)c1", "Potency": "2.07 µM (active)"},
      {"smiles": "CCN(CC)CCn1c(=N)n(CC(O)COc2ccccc2C)c2ccccc21", "note": "(stereo not drawn)", "Potency": "4.65 µM (active)"},
      {"smiles": "CC(=O)N1CCCc2cc(S(=O)(=O)N(Cc3ccccc3)C(C)C)ccc21", "activity change, negative = inhibition": -22.8},
      {"smiles": "CCOc1ccc(S(=O)(=O)N(C(C)=O)c2ccc3oc(C)c(C(=O)OC)c3c2)cc1", "activity change, negative = inhibition": -69.9},
      {"smiles": "CC(=O)C1=C(c2ccccc2)N(C(C)=O)n2c(nnc2C2CCCCC2)S1", "Potency": "7.36 µM (active)"},
      {"smiles": "COc1ccc(C)cc1NC(=O)CCNS(=O)(=O)c1cccc2nonc12", "activity change, negative = inhibition": 5.15},
      {"smiles": "O=C(Cn1c(=O)c2ccccc2n(CC(=O)Nc2ccc(Cl)cc2)c1=O)NCCc1ccccc1", "activity change, negative = inhibition": 0.576},
      {"smiles": "CS(=O)(=O)c1ncc(Cl)c(C(=O)N(Cc2ccc(Cl)cc2)Cc2ccco2)n1", "activity change, negative = inhibition": -102}
    ]}
  ]
}
